# Results from PubChem BioAssay (NCI).
# About 83,000 compounds went through this panel and 20% of them were active in at least one assay; those are over-represented in the sample as a whole.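 Activity criterion: percent growth below 10, measured after cells in 96-well plates were exposed to a single compound concentration for 48 hours.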 A number with no mark means an inactive call. Activity calls are given as the source filed them.
# Tested on: HS 578T breast
# Experiment: NCI-60 one-dose screen, 48 h (100 = growth as untreated, 0 = no growth, -100 = all killed)
# Details: 10 µM
# Protocol: Growth inhibition of the HS 578T human tumor cell line is measured as a screen for anti-cancer activity. Cells are grown in 96 well plates and exposed to the test compound for 48 hours. Compounds are tested at a single concentration, which is 10^-5 M for most compounds. The reported endpoint is percent growth (GI% or GIPRCNT), where numbers from 0 - 100% represent growth inhibition, and numbers from -100% - 0 represent cell death. For example, a value of 40 represents 60% growth inhibition. A value of 0 means no net growth occurred over the course of the experiment. A value of -40 indicates 40% of cells at the beginning of the experiment died by the end of the experiment. A value of -100 means all cells are dead at the end of the experiment.
# NCI-60 Human Tumor Cell Lines Screen was performed using the standard one-dose NCI protocol, which is described in more detail at https://dtp.cancer.gov/discovery_development/nci-60/default.htm.
# Compounds with GIPRCNT values below 10 were considered active. Activity score was based on GIPRCNT using the following formula: […]
# Score is 0 for GIPRCNT values of 100 or above, 50 for GIPRCNT values of 0, and 100 for GIPRCNT values of -100.
row,Structure (SMILES),growth
1,NC(=Nc1ccc(OCCCCCCCCn2ccnn2)cc1)c1ccccc1,40.7%
2,COc1ccc(CN2[C@@H](C(=O)NCc3ccc(C(=O)NO)cc3)Cc3c([nH]c4ccccc34)[C@@H]2C2CC2)cc1,-14.3% (active)
3,CC(=O)Nc1nc(-c2ccc(N3CCN(C)CC3)c(NS(=O)(=O)c3cccc4c(N(C)C)cccc34)c2)cs1,41%
4,C[C@H]1[C@H](C)CC[C@]2(COC(=O)CCC(=O)NCC#CCN3CCNCC3)CC[C@]3(C)C(=CC[C@@H]4[C@@]5(C)CCCNC(C)(C)[C@@H]5CC[C@]43C)[C@H]12,60.8%
5,CC(=O)NCC1=C(C)C=C2C(=O)[C@](C)(O)C3(CC3)C(C)=C21,-37.4% (active)
6,N#Cc1ccc(-c2nn(-c3ccc(C(=O)O)cc3)cc2CNc2cc(Cl)cc(C(F)(F)F)c2)cc1,-0.292% (active)
7,CC(C)C(=O)Nc1ccc(C(=O)NC(=S)Nc2ccc(C(=O)O)cc2)cc1,98.8%
8,C#CCNC(=O)[C@]12CCC(C)(C)C[C@H]1C1=CC[C@@H]3[C@@](C)(CCC#N)[C@H](C(=C)C)CC[C@@]3(C)[C@]1(C)CC2,79.4%
9,CC(=O)OC[C@@]1(C)C2CC[C@]3(C)C(CC=C4C5CC(C)(C)CC[C@]5(C(=O)Nc5ccccc5)CC[C@]43C)[C@@]2(C)C[C@@H](OC(C)=O)[C@@H]1OC(C)=O (stereo not given in full),52.3%
10,O=C1CCC(N2Cc3cc(NC(=O)COc4ccccc4)ccc3C2=O)C(=O)N1 (stereo not given),36.3%
11,CCN1CCN(Cc2ccc(NC(=O)c3cccc(-n4cc(-c5ccc(NC(C)=O)nc5)nn4)c3)cc2C(F)(F)F)CC1,101%
12,O=C(CNc1nc(-c2ccccc2)cs1)Nc1cccc([N+](=O)[O-])c1,-19.2% (active)
13,COc1ccc2nc(Nc3cccc(NC(=O)c4ccc(CN5CCN(C)CC5)c(C(F)(F)F)c4)c3)ccc2c1,-23.1% (active)
14,N#Cc1c(NC(=O)c2cccc(C(F)(F)F)c2)sc2c1CCC(O)=C2,44.1%
15,Cn1cc(/C=N/Nc2cccc(Cl)n2)c2ccccc21,69.4%
16,CCCn1c(=O)c2[nH]c(-c3ccc(OCc4nc5ccc(C)cc5[nH]4)cc3)nc2n(CCC)c1=O,-12.4% (active)
17,COc1ccc(Nc2nc(N)n(Cc3cccc(Br)c3)n2)cc1,-12.3% (active)
18,COc1ccc(C(=O)CSc2nnc(-c3c[nH]c4ccccc34)n2-c2ccccc2)cc1,15.5%
19,O=C(CSc1nnc(-c2c[nH]c3ccccc23)n1-c1ccccc1)Nc1ccc(C(=O)/C=C/c2ccccc2Cl)cc1,86.4%
20,Clc1ccc(/C=N/Nc2ncnc3sc4c(c23)CCN(Cc2ccccc2)C4)cc1,-11% (active)

row,Structure (SMILES),growth
1,COc1ccc(/C(CSc2nnc(-c3c[nH]c4ccccc34)n2-c2ccccc2)=N/O)cc1,38.8%
2,Cn1cc(-c2cc(N)n3nc(-c4c[nH]c5ccc(Br)cc45)cc3n2)c2cc(Br)cnc21,-29% (active)
3,O=C(CSc1nnc(-c2ccc3nc(-c4ccccc4)[nH]c3c2)o1)Nc1ccc(Cl)cc1,16.7%
4,COc1nccnc1NS(=O)(=O)c1ccc(NC2=C(Cl)C(=O)c3nc(C)ccc3C2=O)cc1,92.8%
5,COc1cc2c3c(n(CCCn4ccnc4)c(=O)c2cc1OC)-c1nc2c(cc1C3=O)OCO2,119%
6,CN1CCN(Cc2ccc(NC(=O)c3cncc(C#Cc4cnc5ccc(N[C@@H]6CCOC6)nn45)c3)cc2C(F)(F)F)CC1,-41% (active)
7,COc1ccc(C(=O)/C=C/c2cc(C(F)(F)F)cc(C(F)(F)F)c2)cc1S(N)(=O)=O,-12.8% (active)
8,COc1cccc(COc2ccc(/C=C3\Oc4cc(O)ccc4C3=O)cc2)c1,-7.04% (active)
9,CCOc1ccc(/C=N/NC(=O)Cn2nc(Cc3ccc([N+](=O)[O-])cc3)c3onc(C)c3c2=O)cc1,-7.55% (active)
10,O=C1Nc2ccc(Cl)cc2/C1=C/c1ccc(OCc2ccc(Br)cc2F)cc1,-0.705% (active)
11,COC(=O)CC1CC1C1Cc2c(nc(N(C)S(C)(=O)=O)nc2C(C)C)-c2ccc(F)cc21 (stereo not given),84.6%
12,N#Cc1c(NC(=O)c2ccc(C(F)(F)F)cc2)sc2c1CCC(O)=C2,12.3%
13,O=C1Nc2ccc(F)cc2/C1=C/c1cccc(OCc2ccccc2)c1,32.3%
14,Oc1ccc(/C=C2\CCCc3cc4ccc(O)cc4[o+]c32)c(O)c1,52.3%
15,Cc1ccc(C(=O)CSc2nnc(-c3c[nH]c4ccccc34)n2-c2ccccc2)cc1,-0.727% (active)
16,COc1ccsc1/C=N/NC(=O)c1[nH]c2ccc(Br)cc2c1-c1ccccc1,-1.24% (active)
17,COc1cccc2nc(Nc3cccc(NC(=O)c4ccc(CN5CCCN(C)CC5)c(C(F)(F)F)c4)c3)ccc12,-61.7% (active)
18,CCCn1c(=O)c2[nH]c(-c3ccc(OCc4nc5ccc(F)cc5[nH]4)cc3)nc2n(CCC)c1=O,0.819% (active)
19,CC(=O)c1ccc(Nc2nc(SCCC(C)C)nc(-c3ccc(F)cc3)c2C#N)cc1,32%
20,Cc1noc2c(Cc3ccccc3)nn(CC(=O)N/N=C/c3ccc(Br)cc3)c(=O)c12,30.7%
